# CYP2C9 activ: human CYP2C9 activators, primary screen, biochemical, luminescence; Cytochrome P450 2C9 (Homo sapiens), P11712; recombinant CYP2C9, luciferin-H conversion; hits give high values; factor 1 = untreated enzyme, 0 = blocked; activation factor at 5 µM; 96,000 tested, 1.4% active;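 active = activation factor of 2 or more for CYP2C9 at a 5 µM dose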;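 also: 0 = sulfaphenazole-blocked wells and 1 = vehicle-only wells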
# Target sequence (P11712 whole entry, looked up): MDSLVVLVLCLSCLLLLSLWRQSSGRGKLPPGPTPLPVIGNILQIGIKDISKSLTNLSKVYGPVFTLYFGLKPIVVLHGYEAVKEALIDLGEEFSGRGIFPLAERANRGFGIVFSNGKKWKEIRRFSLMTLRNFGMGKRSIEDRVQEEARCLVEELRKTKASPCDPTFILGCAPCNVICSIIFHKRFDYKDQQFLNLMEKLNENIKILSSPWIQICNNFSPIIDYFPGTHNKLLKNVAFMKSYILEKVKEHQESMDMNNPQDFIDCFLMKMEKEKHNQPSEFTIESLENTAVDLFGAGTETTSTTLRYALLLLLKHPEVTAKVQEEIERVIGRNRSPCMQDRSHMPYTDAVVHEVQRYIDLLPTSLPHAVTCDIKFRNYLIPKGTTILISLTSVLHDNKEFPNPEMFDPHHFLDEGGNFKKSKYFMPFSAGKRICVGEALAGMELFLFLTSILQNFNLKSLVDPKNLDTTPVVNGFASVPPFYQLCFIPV
# CYP2C19 inh: blockers of cytochrome P450 2C19 activity – biochemical, luminescence, ADME assay, primary screen; P33261; CYP2C19 Supersomes, luciferin-H EGE luminescence, 30 min; inhibition, % at 5 µM; 96,000 tested, 21% active; AID 778, 2007;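 active = CYP2C19 inhibition above a set limit at 5 µM in the primary screen, cut at about 50% in these data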;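 also: plate controls were negative control wells for no effect and 2.5 mM tranylcypromine positive control for full effect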
# E-sel TNF inh: E-selectin induction blockers in HUVEC – imaging, immunofluorescence, high content, primary screen; HUVEC TNFa-induced E-selectin immunofluorescence; inhibition, % at 2 µM; 120,000 tested, 0.71% active;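 active = inhibition above the batch mean plus 3 SD, and confirmed as a hit on visual image review, cut at about 43% in these data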;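 also: 0% = TNF-stimulated DMSO wells and 100% = unstimulated control wells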
# cytoskel mod: modifiers of F-actin cytoskeleton organization, primary screen, imaging, HUVEC, phalloidin staining, high-content imaging; HUVEC TNFa F-actin phalloidin imaging; inhibition, % at 2 µM; 91,000 tested, 0.18% active; AID 836, 2007;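 active = inhibition above the batch mean plus 3 SD and confirmed as a hit by visual image inspection, cut at about 30% in these data, passing the limit was not always enough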
# CYP2C19 act: human CYP2C19 activators, primary screen, biochemical, luminescence | activation factor at 5 µM | Cytochrome P450 2C19 (Homo sapiens), P33261 | 96,000 tested, under 10 active | recombinant CYP2C19, luciferin-H EGE luminescence; hits give high values; 0 = fully inhibited enzyme, 1 = untreated enzyme;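 active = activation factor of at least 2 at 5 µM in the primary screen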;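 also: 0 = wells with 2.5 mM tranylcypromine and 1 = vehicle-only wells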
# CYP2C9 inhib: blockers of cytochrome P450 2C9 activity – biochemical, luminescence, ADME assay, primary screen | P11712 | CYP2C9 Supersomes, luciferin-H conversion | inhibition, % at 5 µM | 96,000 tested, 20% active;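 active = blocking of liver enzyme CYP2C9 beyond about 50% at 5 µM, limit read from the data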
# An asterisk follows results filed as active; · = no result given. Most compounds without a hit are left out; they make up all but 22% or so of the library.
SMILES,CYP2C9 activ,CYP2C19 inh,E-sel TNF inh,cytoskel mod,CYP2C19 act,CYP2C9 inhib
CC(=O)N/C(=N\OCc1ccccc1Cl)c1nonc1NC(C)=O,·,·,-16.3,·,·,·
Cn1ccnc1SCc1ccc([N+](=O)[O-])cc1,0.9,55.4*,-15.0,-1.6,0.4,13.8
CCc1cccc(C)c1NC(=O)CSc1nc2ccccc2n1CC(=O)N(C)C,0.9,53.7*,·,·,0.5,8.2
Cc1ccc(OC(C)C(=O)N2CCc3ccccc32)cc1 (stereo not drawn),1.1,1.6,9.7,12.4,1,-14.6
COC(=O)C1=C(CSc2nnnn2C)NC(=O)NC1c1cc(C)ccc1C (stereo not drawn),0.6,33.4,-22.2,-21.3,0.7,37.9
O=C(CN1CCN(S(=O)(=O)c2ccc(Cl)cc2)CC1)Nc1ccc2c(c1)OCCO2,0.9,41.6,-6.3,0.7,0.6,14.3
Cn1c(C(=O)N2CCOCC2)cnc1Sc1ncc(C(F)(F)F)cc1Cl,0.8,8.2,13.5,-5.5,0.9,20.6
Cc1cc(C(=O)NCCCOC(C)C)c2ccccc2n1,1,17.4,·,6.3,0.8,-1.0
NS(=O)(=O)c1ccc(CCNc2ncnc3sccc23)cc1,0.6,82.8*,·,-7.9,0.2,41.8
COC(=O)c1ccc(NC(=O)CN(c2ccc(OC)cc2)S(C)(=O)=O)cc1,0.3,15.4,-4.7,10.4,0.8,66.9*
O=C(CS(=O)(=O)c1ccccc1)Nc1nc(-c2ccccc2)cs1,0,75.6*,6.7,-10.0,0.2,98.3*
Cc1ccc(NC(=O)CNc2cccc(C)c2C)c(C)c1,0.5,63.7*,8.8,1.9,0.4,51.6*
CC1=C(C(=O)NCc2ccc3c(c2)OCO3)C2(CCC(C)CC2)OC1=O (stereo not drawn),0.2,66.0*,-12.3,·,0.3,84.6*
CCOc1ccc(CCNS(=O)(=O)c2ccc3c(c2)NC(=O)CC(=O)N3)cc1OCC,·,·,-3.9,·,·,·
Cc1ccc(CNC(=O)CCCn2c(=O)c3ccccc3n(CC(=O)NC3CCCC3)c2=O)cc1,0.3,30.8,-22.6,·,0.7,75.0*
COc1cccc(OCC(=O)Nc2ccc(OC)c(OC)c2)c1,0.9,50.8*,3.6,-2.8,0.5,12.8
CSC1=C(C#N)C(CC(C)C)C2=C(CCCC2=O)N1 (stereo not drawn),0.8,34.6,-8.8,56.4,0.7,21.9
CCOC(=O)C1=C(c2ccccc2)NC(=O)NC1c1cc(Br)c(O)c(OC)c1 (stereo not drawn),·,·,24.2,·,·,·
COc1ccc(C2CC2/C(C)=N/OC(=O)c2ccc(F)cc2)cc1 (stereo not drawn),·,·,-70.4,·,·,·
COc1ccc2c(CC(=O)NC3CCCc4ccccc43)coc2c1 (stereo not drawn),·,·,9.7,·,·,·
N#C/C(=C\c1ccncc1)c1nc2ccccc2c(=O)[nH]1,·,·,15.8,·,·,·
CCn1c(CNc2nc(-c3ccccc3)cs2)nnc1SCC(=O)NCc1ccccc1,·,·,22.1,9.0,·,·
O=C1OCCC1Sc1nc2ccccc2n1Cc1ccccc1 (stereo not drawn),0.5,81.9*,-38.0,-12.4,0.2,54.8*
Cc1cc(C(=O)NCCC2=CCCCC2)no1,1,48.2,-17.4,2.6,0.5,-1.9
Cc1ccc(C2Nc3cccc4cccc(c34)N2)s1,·,·,0.4,·,·,·
SMILES,CYP2C9 activ,CYP2C19 inh,E-sel TNF inh,cytoskel mod,CYP2C19 act,CYP2C9 inhib
COc1ccccc1S(=O)(=O)Cc1ccc(C(=O)N2CCN(c3ccc(C)cc3)C(C)C2)o1 (stereo not drawn),0.1,55.1*,32.9,·,0.4,91.2*
Cn1c(=O)c(=O)n(C)c2cc(S(=O)(=O)N3CCN(C4CCCCC4)CC3)ccc21,2.5*,-10.7,·,-15.2,1.1,-149.3
O=C(O)c1nc(-c2ccccc2)n(-c2ccccc2)n1,·,·,8.5,·,·,·
O=S(=O)(Nc1ccc2c(c1)nc1n2CCN(Cc2ccccc2)C1)c1ccc(F)cc1,0.6,24.8,15.1,-45.1,0.8,38.9
CN1CCN(Cc2ccc(-c3ccc(Cl)cc3)o2)CC1,0.9,57.2*,-10.6,·,0.4,7.1
O=C(CCCSc1nnc(-c2cccs2)n1CC1CCCO1)c1ccccc1 (stereo not drawn),0.3,73.1*,6.8,21.1,0.3,69.2*
COc1ccc(S(=O)(=O)N2CCC(C(=O)NCCc3ccc4c(c3)OCO4)CC2)cc1,2.1*,85.5*,·,-13.0,0.1,-111.8
CCOc1ccccc1CNC(=O)CCCc1cn(C)c2ccccc12,·,·,-14.0,·,·,·
Cc1c(NC(=O)C(C)Sc2ncnc3ccccc23)c(=O)n(-c2ccccc2)n1C (stereo not drawn),·,·,-61.1,·,·,·
Cn1c(CCN2CCCCC2)nc2cc(NS(=O)(=O)c3ccc(Cl)cc3)ccc21,1,16.6,·,·,0.8,0.1
CCOc1cc(N2CCOCC2)c(OCC)cc1NC(=O)Cc1ccccc1OC,1,31.7,·,21.3,0.7,2.7
O=C(C1=COCCO1)N1CCN(S(=O)(=O)c2cccc(Cl)c2Cl)CC1,0.8,25.4,28.9,-10.0,0.7,16.8
COc1ccc(/C=C/C(=O)c2cc(Br)ccc2OC(=O)c2ccco2)cc1OC,·,·,31.7,·,·,·
Cc1nc(-c2ccccc2)cc(N2CCCC2)n1,0.7,51.3*,3.8,-1.7,0.5,29.5
Cc1cc(Cl)ccc1Oc1nc(-c2ccccc2)ncc1S(C)(=O)=O,0.9,4.0,-7.4,-4.7,1,7.2
O=C(COc1cc(Cl)c(Cl)cc1Cl)Nc1ccncc1,0,98.7*,9.7,·,0,100.0*
O=C(Cc1coc2cc3c(cc12)CCC3)OCc1cc(=O)n2c(n1)sc1ccccc12,0.7,3.3,5.3,43.1,1,28.0
CN(C)Cc1c(O)ccc2oc(Cc3ccccc3)cc12,0.8,72.4*,-15.3,-5.8,0.3,22.9
O=C(Nc1ncc(C(F)(F)F)cc1Cl)C1COc2ccccc2O1 (stereo not drawn),0.8,80.1*,8.8,10.8,0.2,20.7
Cc1cccc(NC(=O)N(Cc2nc3ccccc3c(=O)[nH]2)C2CCCC2)c1,·,0.7,-1.5,-3.6,1,·
CCc1ccc(NC(=O)N(CCCN2CCOCC2)Cc2cccs2)cc1,0.4,35.5,-7.1,-6.3,0.6,58.8*
CCC(C)(C)n1nnnc1C(c1cccc(C#N)c1)N1CCN(c2cc(C)ccc2C)CC1 (stereo not drawn),0.3,51.9*,·,·,0.5,70.2*

# Screens as filed in PubChem.
